Assay outcomes as filed in PubChem.
Only some compounds are listed: those with a hit (about 3.1% of all), similar ones and a draw of the others.
A549 viability: counter-screen for Nrf2 inhibitors: cytotoxicity in A549 cells; 0.16% of 390,000 active; A549 ARE-Fluc cells, CellTiter-Fluor viability, 18-24 h; Potency, µM (highest dose often 46 µM), actives largely listed as inhibitors
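Cytotoxicity counterscreen: CellTiter-Fluor fluorescence was measured in A549 ARE_Fluc cells after 18-24 h of compound exposure in a concentration series. The subsequent BugLite luminescent read reports ARE-luciferase activity.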
mIDH1 inhibitor: inhibitors of human mutant IDH1 R132H; O75874; IDH1-R132H enzyme, NADPH consumption, diaphorase/resazurin fluorescence; Potency, µM (doses to about 76.6 µM), usual class: inhibitors; 0.093% of 390,000 active; AID 602179; note: nearly all actives have a fitted effect of over 65% in size
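IDH1-R132H (0.5 ug/mL dispensed) in pH 7.5 Tris buffer was preincubated 30 min with compound, then given a substrate mix of 0.016 mM NADPH and 2 mM alpha-KG for 80 min at room temperature; remaining NADPH was read by diaphorase/resazurin fluorescence.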
TrxR1 substrate: rat thioredoxin reductase 1 substrate activity; AID 588456; Potency, µM (series often up to 114 µM); purified TrxR1 substrate turnover, NADPH consumption readout; 0.01% of 390,000 active; note: nearly all actives have a fitted effect of over 50% in size
Target sequence (O89049 whole entry, looked up): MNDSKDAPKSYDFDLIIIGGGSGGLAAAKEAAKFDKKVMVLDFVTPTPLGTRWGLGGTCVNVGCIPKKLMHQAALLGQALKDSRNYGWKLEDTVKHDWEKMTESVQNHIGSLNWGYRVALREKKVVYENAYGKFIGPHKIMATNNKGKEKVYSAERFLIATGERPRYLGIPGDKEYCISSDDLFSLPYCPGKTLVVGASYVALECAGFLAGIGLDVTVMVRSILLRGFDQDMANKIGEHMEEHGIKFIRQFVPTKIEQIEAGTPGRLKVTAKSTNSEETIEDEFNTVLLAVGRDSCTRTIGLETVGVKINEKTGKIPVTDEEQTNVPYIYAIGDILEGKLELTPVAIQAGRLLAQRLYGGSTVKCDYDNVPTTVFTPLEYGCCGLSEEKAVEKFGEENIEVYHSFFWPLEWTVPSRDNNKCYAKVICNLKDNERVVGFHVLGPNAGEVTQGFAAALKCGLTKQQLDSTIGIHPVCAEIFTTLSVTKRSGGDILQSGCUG
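Rat TrxR1, dispensed at 90 nM, was prereduced with 400 uM NADPH (final) for 5 min at ~22 deg C, then incubated with compound 15 min before 400 uM selenite. A first-read NADPH fluorescence drop versus no-compound background flagged substrates.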
Mito fusion yeast: blocks mitochondrial division or promotes mitochondrial fusion; Potency, µM (titrated, usually from 46.1 µM), actives largely listed as activators; S. cerevisiae fusion-defective mutant growth rescue, CellTiterGlo 48 h; 0.23% of 320,000 active; note: nearly all actives have a fitted effect of over 45% in size
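Growth-rescue viability read-out: after 48 h at the non-permissive 37C in glycerol/ethanol YPEG, yeast mitochondrial fusion mutants are measured by CellTiterGlo luminescence; compounds (23 nl pinned per well) restoring growth score as division inhibitors or fusion activators.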
Nrf2 inh: blocks Nrf2 signaling; A549 ARE-Fluc reporter, luciferase luminescence, 18-24 h; Potency, µM (series often up to 46 µM), most hits filed as inhibitors; 2.1% of 360,000 active; AID 504444; note: nearly all actives have a fitted effect of over 60% in size
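Nrf2 activity is the BugLite luminescence, read 15 min after reagent at room temperature, following CellTiter-Fluor cytotoxicity readout (30 min, 37C). Compound titrations were applied for 18-24 h to 5000 A549 ARE_Fluc cells/well in 5% FBS OPTI-MEM.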
rTrxR1 inhibitor: inhibitors of rat thioredoxin reductase 1. O89049. 1% of 390,000 active. AID 588453. Potency, µM (doses to about 114 µM), hits mostly inhibitors. recombinant rTrxR1, NADPH fluorescence consumption, selenite substrate; note: nearly all actives have a fitted effect of over 65% in size
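Rat TrxR1 (90 nM in the dispensed reagent) was pre-reduced with 400 uM NADPH for 5 min at room temperature, then incubated with compound for 15 min. After 400 uM selenite was added, NADPH fluorescence (Ex 340/Em 450 nm) was followed for 8 min.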
Each line names hits and unclear results; the compound was inactive in the other large screens; ! = a repeat was not active. Calls come from the whole dose curve; as a rule, active = well fitted curve in the direction sought with a large enough effect; inconclusive = small, poorly fitted or top-dose-only effect, or another doubt; inactive = no such curve, though single readings can be large; an effect the other way counts as inactive or inconclusive.

O=C(CNC(=O)c1cccc2ccccc12)OC(C(=O)Nc1cc(C(F)(F)F)ccc1Cl)c1ccccc1 (stereo unspecified)	none (no result: mIDH1 inhibitor, TrxR1 substrate, Mito fusion yeast, rTrxR1 inhibitor)
CCN(CC)c1ccc2c(-c3ccc(S(=O)(=O)O)cc3S(=O)(=O)[O-])c3ccc(=[N+](CC)CC)cc-3oc2c1	A549 viability 12µM, mIDH1 inhibitor inconclusive, Nrf2 inh inconclusive
COc1cc(/C=N/NC(=O)C(=O)/C=C2\NC3(CCCC3)Cc3ccccc32)ccc1O	none
CN(C)c1ccc(/C=C/c2ccnc3ccc(N)cc23)cc1	none (no result: A549 viability, mIDH1 inhibitor, Mito fusion yeast, Nrf2 inh)
Cc1ccc(OC(=O)c2cc(-c3ccc4c(c3)OCCO4)on2)c(C)c1	Nrf2 inh inconclusive (no result: Mito fusion yeast)
O=C(c1cccs1)c1cn(CCOc2ccc(F)cc2)c2ccccc12	Nrf2 inh inconclusive (no result: Mito fusion yeast)
Cc1ccc(S(=O)(=O)NNC(=O)c2ccc(C(=O)N(c3ccccc3)c3ccccc3)cc2)cc1	none (no result: A549 viability, mIDH1 inhibitor, Mito fusion yeast, Nrf2 inh)
CCOC(=O)CCCCC(=O)c1[nH]c(=O)[nH]c1CSc1nc(C)cc(=O)[nH]1	rTrxR1 inhibitor 3.2µM
Oc1ccc(CNCc2ccccc2F)c2cccnc12	Nrf2 inh 1.3µM (no result: mIDH1 inhibitor, TrxR1 substrate, Mito fusion yeast, rTrxR1 inhibitor)
COc1ccc(NC(=O)CSc2cn(CCNC(=O)c3ccc(OC)cc3)c3ccccc23)cc1	none (no result: Mito fusion yeast)
Cc1ccc(S(=O)(=O)CCC(=O)NCc2ccc(Cl)cc2)cc1	none
Cc1cccc(N(CC(=O)NCc2ccccc2)S(C)(=O)=O)c1C	none (no result: Mito fusion yeast)
CCOC(=O)/C=C/C(=O)OCC(=O)Nc1ccc(C)cc1	Nrf2 inh inconclusive, rTrxR1 inhibitor 40µM
Cc1nn2c(SCC(=O)c3cccs3)cc(C(C)(C)C)nc2c1-c1ccccc1	A549 viability inconclusive, Nrf2 inh 21µM
COc1nc(NCc2cccnc2)nc(NC2CCCCC2)n1	Mito fusion yeast 13µM
Cc1cc(C)cc(N2C(=O)C=CC2=O)c1	Nrf2 inh inconclusive, rTrxR1 inhibitor 1.12µM (no result: Mito fusion yeast)
CN(C)c1ccc(/C=C/c2cc[n+](C)c3ccc4ccccc4c23)cc1	none (no result: A549 viability, mIDH1 inhibitor, Mito fusion yeast, Nrf2 inh)
Cc1cc(N)c2ccccc2[n+]1CCCCCCCCCC[n+]1c(C)cc(N)c2ccccc21	Mito fusion yeast 2.6µM (no result: A549 viability, mIDH1 inhibitor, Nrf2 inh)
CC(C)CN(CCCNC(=O)c1cn(C)c2ccc(S(=O)(=O)N(C)C3CCCCC3)cc2c1=O)CC(C)C	none (no result: Mito fusion yeast)
CC(C)[C@H](NC(=O)c1ccc([N+](=O)[O-])cc1Cl)C(=O)N1CCN(C/C=C/c2ccccc2)CC1	A549 viability inconclusive, Nrf2 inh 23.1µM (no result: Mito fusion yeast)
CCOC(=O)C(C(=O)OCC)C(C)(C)/C(C)=N\Nc1ccc([N+](=O)[O-])cc1[N+](=O)[O-]	A549 viability inconclusive, Nrf2 inh inconclusive
O=C(CCl)Nc1cn(-c2ccccc2)nc1-c1ccccc1	A549 viability inconclusive, Nrf2 inh inconclusive, rTrxR1 inhibitor 13µM
CCOC(=O)C1CCN(C(=O)c2ccc(OCC(=O)Nc3cccc(C(F)(F)F)c3)c(OC)c2)CC1	Nrf2 inh 14.6µM
C=C(CN(C)C)C(=O)c1cc(C)ccc1C	Nrf2 inh inconclusive, rTrxR1 inhibitor 1.8µM (no result: Mito fusion yeast)
CCN(CC)c1ccc(NC(=O)Cn2cc3c(n2)CCCC3)c(C)c1	Nrf2 inh inconclusive (no result: Mito fusion yeast)
Cc1oc(-c2ccccc2)nc1CS(=O)CC(=O)N1CCc2ccccc2C1 (stereo unspecified)	rTrxR1 inhibitor 20µM
CC(=O)c1c(C)[nH]c(C(=O)COc2cc(C)ccc2C(C)C)c1C	Nrf2 inh 7.3µM
O=C(O)C1Nc2ccc(Br)cc2C2C=CCC12 (stereo unspecified)	rTrxR1 inhibitor 20µM
NC(=O)C1CCN(C2=C(NS(=O)(=O)c3ccc(Cl)cc3)C(=O)c3ccccc3C2=O)CC1	rTrxR1 inhibitor 20µM
CCC(=O)NC(c1ccc(Cl)cc1Cl)c1ccc2cccnc2c1O (stereo unspecified)	Nrf2 inh inconclusive
